The values that follow come from PubChem BioAssay AID630 (Emory University Molecular Libraries Screening Center, 2007).

SMILES strings stand for the structures. Hit rate of the full screen: of about 88,000 compounds, about 260 (0.3%) were called active. What follows is part of a selection rich in actives, with near analogues and random picks from the rest. Unmarked numbers belong to inactive results.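 The calls were made as follows: active = compounds that reduce the energy-transfer binding signal between the protein and its labelled peptide by more than half; inactive = the rest.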

Sequence of Mothers against decapentaplegic homolog 3 (Homo sapiens) (P84022 whole entry, looked up): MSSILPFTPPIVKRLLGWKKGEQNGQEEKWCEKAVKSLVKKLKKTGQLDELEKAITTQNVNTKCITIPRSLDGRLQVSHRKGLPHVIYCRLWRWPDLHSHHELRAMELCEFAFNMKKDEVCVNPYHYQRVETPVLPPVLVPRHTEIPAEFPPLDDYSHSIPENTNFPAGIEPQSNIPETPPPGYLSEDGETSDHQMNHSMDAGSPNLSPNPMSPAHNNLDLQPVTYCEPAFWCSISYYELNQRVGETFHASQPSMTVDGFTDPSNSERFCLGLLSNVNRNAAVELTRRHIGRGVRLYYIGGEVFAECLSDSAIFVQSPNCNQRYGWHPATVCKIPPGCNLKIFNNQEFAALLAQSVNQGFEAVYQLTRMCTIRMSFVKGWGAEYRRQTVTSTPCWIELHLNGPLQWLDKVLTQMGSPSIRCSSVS

This assay concerns the target Mothers against decapentaplegic homolog 3 (Homo sapiens) (UniProt P84022). Description: blockers of Smad3 binding to FoxH1 – biochemical, TR-FRET, primary screen (AID 630).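 Also: 0% = Smad3 plus labelled peptide maximal FRET and 100% = peptide-only background.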 Particulars: TR-FRET Smad3/Dy647-FoxH1 peptide binding, europium anti-His; at 25 µM; active compounds read high.
What is called inhibition is the change of the read-out against control, counted positive when it falls. For `Cc1cccc(-n2c(Cc3cc(=O)[nH]c(=O)[nH]3)nnc2SC(C)C)c1`, the inhibition is 62% (active).
In the case of `O=C(Nc1cccc2ccccc12)N1CCN(Cc2ccc3c(c2)OCO3)CC1` it was 8.91%; in that of `O=C(CCN1CCc2ccccc2C(O)(c2ccccc2)C1)c1ccc2c(c1)OCCO2` (centres undefined), 8.66%.
In the case of `COc1ccc(Nc2cc(=O)oc3ccccc23)cc1` it was 1.47%.
Then `Cc1cc(Cl)c(S(=O)(=O)N(C)C)cc1OCC(N)=O`, with -1.09%; and `Cc1nn(-c2ncc(C(F)(F)F)cc2Cl)c(=O)n1-c1ccccc1`, with 9.91%.
Take `Cc1ccc(-n2c(=O)cc(N3CCN(Cc4ccccc4)CC3)[nH]c2=O)cc1`: the inhibition was 2.1%.
In the case of `COc1ccc(C(=O)OCC(=O)NCC2CCCCC2)cc1S(=O)(=O)N1CCCc2ccccc21` it was 0.19%; in that of `O=C1CSC(c2ccc(Cl)cc2)N1` (centres undefined), 13.1%.
In the case of `Cc1c(O)c(Br)c(C)c(O)c1Br` (tested in a mixture with another compound) it was 94% (active).
In the case of `Cc1noc(COc2ccccc2OCc2onc(C)c2Cl)c1Cl`, the inhibition is -10.7%.
Then `CCOC(=O)C(C)n1cnc2sc(C)c(C)c2c1=O` (centres undefined), with 5.75%.
Take `CCCn1c(C)cc(C(=O)COC(=O)c2c(C)nn(-c3ccccc3)c2C)c1C`: the inhibition is -7.34%.
In the case of `O=C(c1cccc(N2CCCC2=O)c1)N1CCOCC1` it was -6%.
In the case of `COc1ccccc1CNS(=O)(=O)c1ccc(C)cc1` it was 9.13%; in that of `COc1cccc(N=c2oc3c(C)ncc(CO)c3cc2C(N)=O)c1`, 10.9%.
In the case of `N#C/C(=C\c1ccccc1)c1n[nH]c(Cn2cncn2)n1` it was 8.55%; in that of `C=CCN(C(=O)Nc1ccc2oc(C)nc2c1)c1ccccc1`, 1.13%; in that of `Cc1nnc(SCc2nc3ccccc3nc2C)s1`, 1.94%.
As for `Cn1nc(-c2ccccc2)c(CSc2cccc(Cl)c2)c1Cl`, the inhibition is -0.19%.
In the case of `CCOc1c(Cl)cc(/C=N/O)cc1OC` it was 5.66%.
For `CCCCN1C(=O)CC(N2CCOCC2)C1=O` (centres undefined), the inhibition is -0.67%.
Take `Cc1cccc(NC(=O)CSc2nc3c(c(=O)[nH]2)CCCC3)c1C`: the inhibition was 5.9%.
In the case of `CCn1c(SCC(=O)Nc2ccc(OC)c(OC)c2)nnc1-c1c[nH]c2ccccc12`, the inhibition was -6.68%.
In the case of `Oc1c(Br)cc(CN(Cc2cc(Br)c(O)c(Br)c2)C2CCCCC2)cc1Br` it was 98.7% (active).
Then `Cc1ccc(NC(=O)CSCC(=O)N2CCOCC2)cc1`, with 8.2%; and `COC(=O)Nc1ccc(S(=O)(=O)N2CCN(CCN3C(=O)C4C5C=CC(C5)C4C3=O)CC2)cc1` (centres undefined), with 6.97%.
On to `COc1cc(OC)c(-n2c(C)cc(C=O)c2C)cc1Cl`, for which the inhibition is 2.99%.
In the case of `CNC(=O)c1nnc(Cc2ccc(Cl)cc2)o1` it was -6.06%; in that of `Cc1ccc(S(=O)(=O)N(C)C2(C)CCS(=O)(=O)C2)cc1` (centres undefined), -7.37%.
In the case of `C=CCN(N=Nc1cccc([N+](=O)[O-])c1)c1cccc([N+](=O)[O-])c1` it was 5.93%; in that of `Cc1cccc(N2CCN(C(=O)c3cnn4c(C(F)F)cc(-c5ccccc5)nc34)CC2)c1C`, 8.08%; in that of `O=C(Cc1ccc(-n2c(=O)c3sccc3n(Cc3ccc(F)cc3)c2=O)cc1)NCc1ccco1`, -21.8%.
For `O=C(Nc1ccccc1C(=O)NCCCn1ccnc1)c1ccc(Cl)cc1Cl`, the inhibition is -0.02%.
Then `Cc1cc(C)c(S(=O)(=O)N2C=CC(C(F)(F)F)=NCC2)c(C)c1`, with -6.95%; and `Cc1ccc(SC(=O)COc2ccc(C)c(C)c2)cc1`, with -5.83%; and `CN(C)C(=O)c1cc(Br)ccc1Cl`, with 1.18%.
Then `COC(=O)c1ccc(NC(=O)C23CC4CC(C2)CC(n2cnc(Cl)n2)(C4)C3)cc1`, with 4.51%; and `COc1ccc(C2=NO[C@@H]3C(=O)N(Cc4ccccc4)C(=O)[C@H]23)cc1OC`, with 4.9%; and `CCOC(=O)C1=C(C)NC(SC)=NC1c1ccccc1` (centres undefined), with -3.1%.
In the case of `CC(=NCc1ccco1)c1c(C(F)(F)F)[nH]n(-c2nc3ccccc3s2)c1=O` it was 3.18%; in that of `CCOCCCNC(=O)C(NC(=O)CNC(=O)c1ccccc1)c1ccc(C)cc1` (centres undefined), -6.68%.
`O=C(NCCCCCCNC(=O)NCc1ccco1)NCc1ccco1`: the inhibition was 10.3%.
In the case of `COc1ccc(C(C)=O)cc1CN1C(=O)NC2(CCCCC2C)C1=O` (centres undefined) it was 3.22%; in that of `CCOc1ccc(NC(=O)C2CCCN(C(=O)Nc3ccccc3)C2)cc1` (centres undefined), 10.5%; in that of `COc1cccc(-n2c(Cc3cc(=O)[nH]c(=O)[nH]3)nnc2SCC(=O)Nc2ccccc2)c1`, 4.97%.
In the case of `Cc1ccc(-c2nc3ccccc3[nH]2)cc1N` it was 10.8%; in that of `COc1ccc(CN(CC(=O)NC2CCCC2)C(=O)CCC(=O)Nc2cc(C)on2)cc1`, -0.48%; in that of `COc1ccc(C(=O)Nc2ccc(CN3CCOCC3)cc2)cc1`, 11%.
Then `CS(=O)(=O)N(CC(=O)N1CCN(c2ccc(F)cc2)CC1)C1CCCCC1`, with -8.5%.
In the case of `CC(NC(=O)C1CCC(CNc2c(N3CCOCC3)c(=O)c2=O)CC1)c1ccccc1` (centres undefined), the inhibition was -2.58%.
Then `O=C(CSCc1ccc(Cl)cc1)N1CCCCC1`, with -8.93%; and `O=C(c1ccco1)N1CCN(C(=O)C2CCCN(S(=O)(=O)c3cccc4nsnc34)C2)CC1` (centres undefined), with -9.4%; and `CC(C)(C)c1ccc(C(=O)NCC(=O)OCN2C(=O)c3ccccc3C2=O)cc1`, with -15.4%.
With `Cc1ccc(C2C(C#N)C(C#N)N3CCCN23)cc1` (centres undefined), the inhibition is -8.98%.
Then `CCOc1ccc(NC(=O)N(CC(C)C)CC(C)C)cc1`, with 3.46%; and `CCOC(=O)c1ccc2c(c1)nc(SCC(=O)NC(C)C)n2CC`, with 20%; and `COc1ccc(S(=O)(=O)N/N=C\c2ccc(OC)c(COc3ccc(C)cc3[N+](=O)[O-])c2)cc1`, with -3.11%.
In the case of `CCc1c(O)cc2n(c1=O)-c1ccccc1C2(C)C` it was 7.56%.
